The values below come from PubChem BioAssay (EPA / NIEHS).

For orientation: AC50 means the midpoint of the concentration-response curve, whichever way the signal moves.

Values joined by “and” are separate entries in the source; they are usually repeats but may differ in a detail not shown here. Equal values may be shown once. Some compounds were tested as several samples or in several runs, with calls that do not always agree. Active and inactive are the calls of the source. Rule for the calls: active = hit-call score of the fitted dose curve at least 0.9, where 1 is the maximum; inactive = score below 0.9.

Read-out in this experiment: Interleukin-1 alpha (IL1a), IL1A (gene 3552)
Nature of the experiment: BSK_KF3CT_IL1a: BioMAP Diversity Plus: KF3CT Assay for Interleukin-1 alpha (IL1a) Biomarker Activity (AID 2283070). Particulars: primary human keratinocytes with fibroblasts; actives raise or lower the signal. The method in brief: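 Readout is IL-1a level by ELISA, compared bidirectionally with DMSO as baseline. Cells: human keratinocytes co-cultured with foreskin fibroblasts, harvested 24 h post-dose.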
`O=C(O)CCCOc1ccc(Cl)cc1Cl`: the result was inactive. `O=C(O)C(F)(F)C(F)(F)C(F)(F)C(F)(F)C(F)(F)C(F)(F)C(F)(F)F`: the concentration at half-maximal activity (AC50) was 30 µM (active) and the result was inactive. For `COc1nn(CSP(=S)(OC)OC)c(=O)s1`, the outcome was inactive. On the same count and under the same terms, under `CC1(c2ccc(Oc3ccccc3)cc2)OC(=O)N(Nc2ccccc2)C1=O` (configuration not stated) stands “inactive”; under `ClC1C(Cl)C(Cl)C(Cl)C(Cl)C1Cl` (configuration not stated), “inactive”; under `N#CN`, “inactive”. Still for that read-out and setting: under `COC(=O)c1ccccc1S(=O)(=O)NC(=O)N(C)c1nc(C)nc(OC)n1` stands “inactive”; under `O=C(NC(=O)c1c(F)cccc1F)Nc1ccc(OC(F)(F)C(F)OC(F)(F)F)c(Cl)c1` (configuration not stated), “inactive”. Regarding `CNC(=O)/C=C(\C)OP(=O)(OC)OC`, the outcome was inactive. On to `O=S(=O)(O)C(F)(F)C(F)(F)C(F)(F)C(F)(F)C(F)(F)C(F)(F)C(F)(F)C(F)(F)F`, for which the AC50 is 28.1 µM (active) and 16.4 µM (active); the outcome was inactive.

In the case of `COc1cc(OC)nc(NC(=O)NS(=O)(=O)c2cc(NC=O)ccc2C(=O)N(C)C)n1`, the result was inactive.

On to `O=C(O)COc1ccc(Cl)cc1Cl`, for which the result was inactive.

Regarding `CC1(C)C(C=C(Cl)Cl)C1C(=O)OC(C#N)c1ccc(F)c(Oc2ccccc2)c1` (configuration not stated), the result was inactive. The same measure, in the same setting: under `CCN(CC)C(=O)SCc1ccc(Cl)cc1` stands “inactive”. With `Oc1cc(Cl)ccc1Oc1ccc(Cl)cc1Cl`, the concentration at half-maximal activity (AC50) was 29.8 µM (active) [middle of 4 runs]. In the case of `C[C@H]1[C@H](c2ccc(Cl)cc2)SC(=O)N1C(=O)NC1CCCCC1`, the result was inactive. Still for that read-out and setting: under `CC(C)(C)C(O)/C(=C\c1ccc(Cl)cc1Cl)n1cncn1` (configuration not stated) stands “inactive”.

Take `CCC(C)(NC(=O)c1cc(Cl)c(C)c(Cl)c1)C(=O)CCl` (configuration not stated): the AC50 was 26.6 µM (active). On to `COC(=O)c1ccccc1CS(=O)(=O)NC(=O)Nc1nc(OC)cc(OC)n1`, for which the result was inactive. On the same count and under the same terms, with `COC(=O)c1ccccc1S(=O)(=O)NC(=O)Nc1nc(C)nc(OC)n1` the entry was “inactive”; with `CC(C)OC(=O)Nc1cccc(Cl)c1`, “inactive”. Still for that read-out and setting: under `CCOc1nc(NC)nc(NC(=O)NS(=O)(=O)c2ccccc2C(=O)OC)n1` stands “inactive”; under `O=C(Nc1ccccc1)Nc1cnns1`, “inactive”.

In the case of `CNC(=O)Oc1ccccc1OC(C)C`, the concentration at half-maximal activity (AC50) was 0.987 µM (active). `O=[N+]([O-])c1c(Cl)c(Cl)c(Cl)c(Cl)c1Cl`: the AC50 is 24.4 µM (active).
